Measurements published in PubChem BioAssay (EPA / NIEHS).
Activity calls are given as the source filed them. Rule for the calls: active = hit-call score of the fitted dose curve at least 0.9, where 1 is the maximum; inactive = score below 0.9.

What was measured:
[1] = APR_HepG2_NuclearSize_72hr: Apredica 72-hour HepG2 Assay for Nuclear Size (AID 2282925); settings: high-content imaging, actives raise or lower the signal
Summary of the method: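 HepG2 cells dosed 72 h at 0.39–200 uM (10 concentrations, duplicate) in 0.5% v/v DMSO final. Fixed, Hoechst 33342-stained nuclei imaged; nuclear diameter measured by automated image analysis. Bidirectional fit versus DMSO.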

[2] = ATG_CRE_CIS: Attagene CIS-FACTORIAL HepG2 Assay for human cAMP Responsive Element (CRE) binding protein 3 (AID 2282926); settings: HepG2 CRE cis-reporter, Attagene multiplexed mRNA; actives raise or lower the signal
Summary of the method: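 HepG2 cells transiently transfected with a multiplexed reporter library (CRE-driven unit among them) were dosed for 24 h. Reporter mRNA was quantified by RT-PCR, fluorescent labelling, HpaI digestion and capillary electrophoresis, with bidirectional fitting against DMSO baseline.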

[3] = target: CCAAT/enhancer-binding protein beta (Homo sapiens) (UniProt P17676); assay: ATG_C_EBP_CIS: Attagene CIS-FACTORIAL HepG2 Assay for human CCAAT/Enhancer Binding Protein (C/EBP) beta (AID 2282927); settings: HepG2 Attagene cis-factorial transcription factor reporter; actives raise or lower the signal
CCAAT/enhancer-binding protein beta (Homo sapiens), sequence (P17676 whole entry, looked up): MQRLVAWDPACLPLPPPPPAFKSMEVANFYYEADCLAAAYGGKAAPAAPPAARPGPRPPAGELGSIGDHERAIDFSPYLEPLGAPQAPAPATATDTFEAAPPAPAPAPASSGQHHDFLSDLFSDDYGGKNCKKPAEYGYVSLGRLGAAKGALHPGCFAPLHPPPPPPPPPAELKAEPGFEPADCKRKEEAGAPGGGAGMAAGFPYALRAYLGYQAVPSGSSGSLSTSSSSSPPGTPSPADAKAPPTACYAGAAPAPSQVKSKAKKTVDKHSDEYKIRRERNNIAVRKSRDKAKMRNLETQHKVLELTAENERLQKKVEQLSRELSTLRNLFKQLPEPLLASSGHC
Summary of the method: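 Transiently transfected HepG2 (MRTU library, endogenous TF-driven promoters); 24 h dosing; total RNA → oligo(dT) RT → PCR → 6-FAM primer extension → HpaI digest → CE; fit bidirectionally vs DMSO.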

[4] = ATG_DR4_LXR_CIS: Attagene CIS-FACTORIAL HepG2 Assay for human Liver X Receptor (LXR), DR4 submotif (AID 2282929); settings: HepG2 Attagene DR4 cis-reporter, mRNA transcription; actives raise or lower the signal
Summary of the method: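 Fluorescence intensity of labelled reporter cDNA fragments, separated by capillary electrophoresis, gives the signal. HepG2 cells bearing cis-regulated reporter constructs were treated 24 h; activity fitted bidirectionally relative to DMSO negative control.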

[5] = target: Aryl hydrocarbon receptor (Homo sapiens) (UniProt P35869); assay: ATG_Ahr_CIS: Attagene CIS-FACTORIAL HepG2 Assay for human Aryl Hydrocarbon Receptor (Ahr) (AID 2282930); settings: HepG2 AhR cis-factorial reporter transcription; actives raise or lower the signal
Aryl hydrocarbon receptor (Homo sapiens), sequence (P35869 whole entry, looked up): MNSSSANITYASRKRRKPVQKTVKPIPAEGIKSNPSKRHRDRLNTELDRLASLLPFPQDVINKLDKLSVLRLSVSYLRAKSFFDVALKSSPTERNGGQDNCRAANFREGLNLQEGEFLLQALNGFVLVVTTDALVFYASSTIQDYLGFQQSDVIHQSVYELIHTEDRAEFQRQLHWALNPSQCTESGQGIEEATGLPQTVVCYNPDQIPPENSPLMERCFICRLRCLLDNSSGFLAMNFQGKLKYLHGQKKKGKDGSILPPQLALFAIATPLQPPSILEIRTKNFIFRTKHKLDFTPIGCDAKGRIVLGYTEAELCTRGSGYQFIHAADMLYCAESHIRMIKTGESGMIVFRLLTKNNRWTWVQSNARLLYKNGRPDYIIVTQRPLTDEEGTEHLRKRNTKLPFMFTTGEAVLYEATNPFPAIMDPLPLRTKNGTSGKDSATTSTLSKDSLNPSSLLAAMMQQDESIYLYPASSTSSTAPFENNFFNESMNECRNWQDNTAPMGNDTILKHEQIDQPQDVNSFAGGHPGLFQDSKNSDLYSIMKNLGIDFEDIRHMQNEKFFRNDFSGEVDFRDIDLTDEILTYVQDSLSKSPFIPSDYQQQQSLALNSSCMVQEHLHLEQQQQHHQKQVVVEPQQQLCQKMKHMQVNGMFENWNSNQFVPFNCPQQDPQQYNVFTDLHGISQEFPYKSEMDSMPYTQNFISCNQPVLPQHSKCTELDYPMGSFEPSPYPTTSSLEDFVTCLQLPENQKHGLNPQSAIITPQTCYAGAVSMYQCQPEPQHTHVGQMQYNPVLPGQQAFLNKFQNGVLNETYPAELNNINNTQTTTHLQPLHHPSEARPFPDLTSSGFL
Summary of the method: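 Read-out: reporter mRNA quantified by RT-PCR with fluorescent primer extension and capillary electrophoresis. Human HepG2 liver cells carried transfected cis-promoter reporter units and were exposed to chemical for 24 h; gain or loss fitted relative to DMSO.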

[6] = ATG_AP_1_CIS: Attagene CIS-FACTORIAL HepG2 Assay for human Activator Protein 1 (AP-1) (AID 2282931); settings: HepG2 Attagene cis-factorial AP-1 reporter mRNA; actives raise or lower the signal
Summary of the method: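 Multiplexed HepG2 reporter assay, 24 h dosing. mRNA induction detected by RT-PCR plus capillary electrophoresis. Activity fitted in both directions against DMSO.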

[7] = ATG_AP_2_CIS: Attagene CIS-FACTORIAL HepG2 Assay for human Activator Protein 2 (AP-2) (AID 2282932); settings: HepG2 AP-2 cis-reporter, Attagene transcription factor profiling; actives raise or lower the signal
Summary of the method: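 Multiplexed mRNA reporter assay in HepG2: cis-regulated units report endogenous factor activity after 24 h treatment. Fluorescence from capillary electrophoresis of RT-PCR products gives the signal, with DMSO as baseline.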

[8] = ATG_BRE_CIS: Attagene CIS-FACTORIAL HepG2 Assay for human Bone Morphogenetic Protein (BMP) Response Element (BRE) (AID 2282933); settings: HepG2 BMP response element reporter, Attagene transcription factor profiling; actives raise or lower the signal
Summary of the method: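 Read-out: reporter mRNA induction quantified by RT-PCR and capillary electrophoresis after 24 h chemical exposure of transfected HepG2 cells. Endogenous factor activity on the BMP response element; gain or loss fitted against DMSO baseline.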

[9] = target: Retinoic acid receptor alpha (Homo sapiens) (UniProt P10276); assay: ATG_DR5_RAR_CIS: Attagene CIS-FACTORIAL HepG2 Assay for human Retinoic Acid Receptor Alpha (RARE), DR5 submotif (AID 2282934); settings: HepG2 Attagene cis-factorial RARE DR5 reporter, mRNA; actives raise or lower the signal;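 for AC50: reporter responds to endogenous RAR alpha beta and gamma in HepG2 not RARA alone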
Retinoic acid receptor alpha (Homo sapiens), sequence (P10276 whole entry, looked up): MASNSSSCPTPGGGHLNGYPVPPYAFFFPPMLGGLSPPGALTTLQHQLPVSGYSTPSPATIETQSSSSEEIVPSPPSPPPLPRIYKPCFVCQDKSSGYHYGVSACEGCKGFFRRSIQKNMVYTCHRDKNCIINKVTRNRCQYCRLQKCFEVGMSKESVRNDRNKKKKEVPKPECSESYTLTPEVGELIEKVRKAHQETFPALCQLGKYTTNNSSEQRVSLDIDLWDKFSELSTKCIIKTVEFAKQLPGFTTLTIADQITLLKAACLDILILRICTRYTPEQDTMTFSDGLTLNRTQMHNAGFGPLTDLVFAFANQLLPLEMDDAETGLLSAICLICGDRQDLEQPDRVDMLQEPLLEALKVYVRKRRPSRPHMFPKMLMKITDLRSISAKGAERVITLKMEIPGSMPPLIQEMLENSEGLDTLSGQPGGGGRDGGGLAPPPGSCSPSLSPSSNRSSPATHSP
Summary of the method: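 Read-out: DR5-driven reporter transcript measured by RT-PCR, 6-FAM primer extension, HpaI digest and capillary electrophoresis. Human HepG2 liver cells carry transiently transfected cis-element reporter constructs; dosing lasts 24 h. Gain or loss of signal fitted against DMSO baseline.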

[10] = target: Transcription factor E2F1 (Homo sapiens) (UniProt Q01094); assay: ATG_E2F_CIS: Attagene CIS-FACTORIAL HepG2 Assay for human E2F Transcription Factor 1 (AID 2282935); settings: HepG2 Attagene cis-reporter, E2F reporter RNA transcripts; actives raise or lower the signal
Transcription factor E2F1 (Homo sapiens), sequence (Q01094 whole entry, looked up): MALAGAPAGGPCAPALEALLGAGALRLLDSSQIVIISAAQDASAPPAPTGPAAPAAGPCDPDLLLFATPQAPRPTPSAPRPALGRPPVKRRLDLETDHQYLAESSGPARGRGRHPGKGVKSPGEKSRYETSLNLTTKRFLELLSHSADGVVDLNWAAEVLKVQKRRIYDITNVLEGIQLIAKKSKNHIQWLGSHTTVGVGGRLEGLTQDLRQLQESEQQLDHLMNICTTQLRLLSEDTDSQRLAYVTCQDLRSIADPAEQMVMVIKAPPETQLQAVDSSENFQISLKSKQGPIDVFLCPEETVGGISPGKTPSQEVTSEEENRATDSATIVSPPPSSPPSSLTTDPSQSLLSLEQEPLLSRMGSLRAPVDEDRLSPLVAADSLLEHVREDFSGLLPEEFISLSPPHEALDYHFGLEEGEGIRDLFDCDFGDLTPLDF
Summary of the method: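 Measures reporter transcript levels via RT-PCR with capillary electrophoresis detection in HepG2 cells harboring cis-regulated reporter units; 24 h post-dose; bidirectional curve fitting with DMSO as baseline.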

[11] = ATG_E_Box_CIS: Attagene CIS-FACTORIAL HepG2 Assay for human Enhancer Box (E-box) (AID 2282936); settings: HepG2 E-box cis-reporter transcription, actives raise or lower the signal
Summary of the method: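 First, HepG2 cells receive multiple cis-regulated reporter constructs by transient transfection. Next, chemicals are applied for 24 h. Finally, reporter mRNA is quantified via RT-PCR and capillary electrophoresis, with DMSO as baseline.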

[12] = ATG_M_61_CIS: Attagene CIS-FACTORIAL HepG2 Assay for M61 Transcription Factor (Internal Marker) (AID 2282937); settings: HepG2 Attagene CIS-FACTORIAL M61 internal marker reporter; actives raise or lower the signal
Summary of the method: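 Endogenous transcription factor activity in HepG2 is read through transiently transfected cis-element reporter units. After 24 h dosing, RNA undergoes reverse transcription, PCR and primer extension with 6-FAM before capillary electrophoresis; DMSO-referenced bidirectional fit.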

[13] = ATG_EGR_CIS: Attagene CIS-FACTORIAL HepG2 Assay for human Early Growth Response 1 (EGR1) (AID 2282938); settings: HepG2 Attagene CIS-FACTORIAL EGR reporter mRNA; actives raise or lower the signal
Summary of the method: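 Activity is taken as induction or loss of reporter mRNA versus DMSO, fitted bidirectionally. Transcripts from cis-regulated reporter units in transiently transfected HepG2 were measured after 24 h by RT-PCR with capillary electrophoresis.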

[14] = ATG_ERE_CIS: Attagene CIS-FACTORIAL HepG2 Assay for Estrogen Response Element (ERE) (AID 2282940); settings: HepG2 ERE cis-reporter, Attagene RNA transcript; actives raise or lower the signal
Summary of the method: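 Readout: reporter mRNA induction by RT-PCR, FAM-labelled primer extension, HpaI digestion and capillary electrophoresis, 24 h after dosing transfected HepG2 cells. Endogenous transcription factors act on cis-element-regulated reporters. Gain or loss fitted against DMSO.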

[15] = ATG_Ets_CIS: Attagene CIS-FACTORIAL HepG2 Assay for human Erythroblast Transformation Specific (ETS) (AID 2282941); settings: HepG2 ETS cis-reporter transcription, actives raise or lower the signal
Summary of the method: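 Human HepG2 hepatoma cells were transiently transfected with promoter-driven reporter constructs and treated for 24 hours. Reporter transcripts were quantified by RT-PCR with fluorescent primer extension; bidirectional curve fitting used DMSO as reference.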

[16] = target: Hepatocyte nuclear factor 3-beta (Homo sapiens) (UniProt Q9Y261); assay: ATG_FoxA2_CIS: Attagene CIS-FACTORIAL HepG2 Assay for human Forkhead box A2 (FOXA2) (AID 2282942); settings: HepG2 cis-reporter transcription factor activity, 24 h; actives raise or lower the signal
Hepatocyte nuclear factor 3-beta (Homo sapiens), sequence (Q9Y261 whole entry, looked up): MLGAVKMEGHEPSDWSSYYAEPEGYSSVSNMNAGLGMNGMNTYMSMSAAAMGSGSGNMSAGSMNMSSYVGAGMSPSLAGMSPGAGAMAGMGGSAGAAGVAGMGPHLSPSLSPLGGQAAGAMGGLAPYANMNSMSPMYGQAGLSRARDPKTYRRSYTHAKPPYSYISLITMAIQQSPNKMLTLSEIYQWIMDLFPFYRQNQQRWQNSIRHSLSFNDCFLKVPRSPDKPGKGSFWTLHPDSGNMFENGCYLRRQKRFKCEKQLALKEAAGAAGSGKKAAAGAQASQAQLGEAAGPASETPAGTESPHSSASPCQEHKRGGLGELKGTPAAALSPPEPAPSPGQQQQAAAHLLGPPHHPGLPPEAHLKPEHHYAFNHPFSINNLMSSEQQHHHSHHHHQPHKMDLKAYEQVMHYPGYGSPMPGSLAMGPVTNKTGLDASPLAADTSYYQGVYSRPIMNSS
Summary of the method: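 Reporter transcript induction is measured by fluorescence after capillary electrophoresis of RT-PCR products from HepG2 cells exposed 24 h. Cis-regulated reporter units report endogenous factor activity; curves fitted both directions against DMSO.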

[17] = ATG_FoxO_CIS: Attagene CIS-FACTORIAL HepG2 Assay for human Forkhead box O (FoxO) (AID 2282943); settings: HepG2 Attagene cis-reporter, FoxO element, mRNA; actives raise or lower the signal
Summary of the method: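 Read-out: fluorescence of 6-FAM-labelled reporter cDNA fragments resolved by capillary electrophoresis. Transiently transfected HepG2 cells were dosed for 24 h; activity fitted in both directions relative to DMSO controls.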

[18] = ATG_GATA_CIS: Attagene CIS-FACTORIAL HepG2 Assay for human GATA Binding Protein (AID 2282944); settings: HepG2 GATA cis-element reporter, Attagene multiplex mRNA; actives raise or lower the signal
Summary of the method: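 Read-out: fluorescent reporter mRNA fragments resolved by capillary electrophoresis after RT-PCR. Human liver HepG2 cells carried transiently transfected cis-regulated reporter constructs; chemicals incubated 24 h; gain or loss of signal fitted relative to DMSO.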

[19] = ATG_M_19_CIS: Attagene CIS-FACTORIAL HepG2 Assay for M19 Transcription Factor (Internal Marker) (AID 2282939); settings: HepG2 Attagene CIS-FACTORIAL M19 internal marker reporter; actives raise or lower the signal
Summary of the method: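 Readout: fluorescent reporter-transcript fragments by capillary electrophoresis after RT-PCR. Human HepG2 liver cells carried transfected MRTU constructs reporting endogenous transcription-factor activity; exposure 24 h. Gain or loss of signal fitted relative to DMSO.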

Measured: AC50

COc1cc(/C=C/C(=O)CC(=O)/C=C/c2ccc(O)c(OC)c2)ccc1O
active: [4] 58.3 µM | [5] 55.2 µM | [6] 54.7 µM | [7] 55.5 µM | [9] 25.9 µM | [11] 45.8 µM | [13] 42.5 µM | [17] 33.4 µM
not listed: [19]
inactive: all other assays above

NC(=O)Cn1c(=O)cc(CCN2CCN(c3nccc4sccc34)CC2)c2ccc(F)cc21
not listed: [9]
inactive: all other assays above

Cc1cccc([N+](=O)[O-])c1C
not listed: [19]
inactive: all other assays above

CN[C@H]1CC[C@@H](c2ccc(Cl)c(Cl)c2)c2ccc(S(N)(=O)=O)cc21
not listed: [9] | [19]
inactive: all other assays above

CCCCCCCCCCO
active: [2] 183 µM
not listed: [19]
inactive: all other assays above

Cc1c(C(=O)O)c(O)cc2c1C(=O)c1c(O)c([C@@H]3O[C@H](CO)[C@@H](O)[C@H](O)[C@H]3O)c(O)c(O)c1C2=O
not listed: [19]
inactive: all other assays above

CCNc1cccc(C)c1
not listed: [19]
inactive: all other assays above

O=[N+]([O-])C(CO)(CO)CO
active: [5] 68.9 µM
not listed: [19]
inactive: all other assays above

OC[C@@H](O)[C@@H](O)[C@H](O)[C@H](O)CO
not listed: [19]
inactive: all other assays above
